# TDP1 block: TDP1 (human) enzyme inhibition | Potency, µM (doses to about 130 µM), for the others: at the highest dose activity change, negative = inhibition, usual class: inhibitors | recombinant TDP1, AlphaScreen DNA substrate cleavage | actives 0.28% (n = 350,000) | Q9NUW8; note: potency is the fitted concentration of half-maximal effect; % is set by controls: 0 for no effect and ±100 for the full control effect; nearly all actives have a fitted effect of over 40% in size
# Target sequence (Q9NUW8 whole entry, looked up): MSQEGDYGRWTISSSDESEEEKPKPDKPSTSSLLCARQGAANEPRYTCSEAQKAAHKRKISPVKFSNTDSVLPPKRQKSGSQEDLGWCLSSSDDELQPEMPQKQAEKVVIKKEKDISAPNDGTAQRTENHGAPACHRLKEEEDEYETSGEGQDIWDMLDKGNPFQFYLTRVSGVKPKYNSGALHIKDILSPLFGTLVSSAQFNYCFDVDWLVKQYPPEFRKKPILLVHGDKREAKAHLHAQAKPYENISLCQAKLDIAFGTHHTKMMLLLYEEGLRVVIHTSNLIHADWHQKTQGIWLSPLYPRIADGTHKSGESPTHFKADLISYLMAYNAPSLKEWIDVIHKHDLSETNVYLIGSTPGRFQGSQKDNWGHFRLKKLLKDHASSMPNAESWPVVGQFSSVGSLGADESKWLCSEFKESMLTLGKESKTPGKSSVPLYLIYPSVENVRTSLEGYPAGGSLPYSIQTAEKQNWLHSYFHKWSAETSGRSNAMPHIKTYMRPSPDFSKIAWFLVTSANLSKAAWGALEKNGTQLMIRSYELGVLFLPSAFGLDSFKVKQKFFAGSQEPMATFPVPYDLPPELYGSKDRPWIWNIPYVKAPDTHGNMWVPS
#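 AlphaScreen read-out: signal falls as enzyme removes the 3' tyrosine-FITC from a 5'-biotinylated DNA oligo (15 nM, 5 min, RT). Enzyme was E. coli-made recombinant Tdp1 at 1 nM, exposed to compound for 15 min beforehand; beads 10 ug/ml, 10 min.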
# IL1B secr inh: inflammasome signaling inhibition, IL-1 beta readout | THP-1 LPS/ATP IL-1B secretion, AlphaLISA, 16 h; hits give low values | activity change, % at 57.5 µM | actives 4.7% (n = 360,000) | AID 743279; in the data active = activity change below about -50%; inconclusive = mostly about -30% to -49%; note: % is set by controls: 0 for no effect and ±100 for the full control effect
#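 THP-1 cells pretreated 1 hr with compounds (up to 57.5 uM final), then stimulated with LPS (250 ng/mL final) plus ATP (1.25 mM final); secreted IL-1B measured by AlphaLISA after 16 hr, decreased signal indicating inhibition.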
# HepG2 tox: counter-screen for TGF-b inhibitors: cytotoxicity in HepG2 cells | HepG2 CAGA-GFP viability, ATP luminescence, 18 h | Potency, µM (titrated, usually from 46.1 µM), without a hit: at the top dose activity change, negative = cytotoxicity, hits mostly cytotoxic | actives 0.76% (n = 410,000) | AID 588856; note: potency is the fitted concentration of half-maximal effect
#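 CellTiter-Glo luminescence gave cytotoxicity after 18 hours at 37 degrees C. The cells were HepG2 CAGA-GFP in 1% FBS DMEM, stimulated with 500 pg/mL TGF-beta after compound addition. %Activity was normalised to no-cell wells (complete cell-killing) and DMSO (no toxicity), and curves were fitted and classified.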
# TDP1 cell CPT: growth inhibition of DT40 Tdp1-/-;hTDP1 cells with camptothecin (screen for TDP1 inhibitors) | chicken DT40 Tdp1-/-;hTDP1 cells + 20 nM CPT, ATP luminescence, 48 h | Potency, µM (series often up to 46.2 µM), for the others: at the top dose activity change, negative = growth inhibition, actives largely listed as inhibitors | actives 12% (n = 420,000); note: potency is the fitted concentration of half-maximal effect; % is set by controls: 0 for no effect and ±100 for the full control effect; nearly all actives have a fitted effect of over 55% in size
#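 Chicken DT40 Tdp1-/- cells complemented with human TDP1, 400 cells/well, exposed to compounds plus 20 nM camptothecin for at least 48 h at 37 C; viability read as ATP content by CellTiter-Glo luminescence.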
# TDP1 cell noCPT: qHTS for Inhibitors of human tyrosyl-DNA phosphodiesterase 1 (TDP1): qHTS in cells in absence of CPT; DT40 Tdp1-/- hTDP1 cells, no CPT, ATP luminescence, 48 h; Potency, µM (highest dose often 46.2 µM), without a hit: at the top dose activity change, negative = growth inhibition, hits mostly inhibitors; actives 15% (n = 420,000); note: potency is the fitted concentration of half-maximal effect; % is set by controls: 0 for no effect and ±100 for the full control effect; nearly all actives have a fitted effect of over 55% in size
#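 DT40 Tdp1-/-;hTDP1 cells, no CPT (DMSO vehicle only), 400 cells/well; compounds pin-transferred; ≥48 hr, 37 °C; CellTiter-Glo 30 min RT dark, luminescence read.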
# TGFb SMAD3 inh: inhibitors of TGF-b signaling; HepG2 CAGA-GFP TGF-b/SMAD3 reporter, GFP fluorescence, 18 h; TGF-beta stimulated, 500 pg/mL final; Potency, µM (top dose mostly 46.1 µM), for the others: at the highest dose activity, negative = inhibition, usual class: inhibitors; actives 1.2% (n = 410,000); AID 588855; note: potency is the fitted concentration of half-maximal effect; % is set by controls: 0 for no effect and ±100 for the full control effect; nearly all actives have a fitted effect of over 65% in size
#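 HEPG2 CAGA-GFP, 1000 cells/well; 2 h settle, 37 C; cpd via pin tool; TGF-b 500 pg/mL final; 18 h, 37 C; GFP imaging ex488/em500-530; %Activity normalised to -TGF-b and +DMSO controls; CRC fit, curve class.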
# An asterisk follows results filed as active; i = inactive; ? = inconclusive; · = no result given; ! = not active in a repeat; [ ] = dose if it differs, or a comment. Most compounds without a hit are left out; they make up all but 19% or so of the library. Unless noted, calls come from the whole dose curve; as a rule, active = well fitted curve in the direction sought with a large enough effect; inconclusive = small, poorly fitted or top-dose-only effect, or another doubt; inactive = no such curve, though single readings can be large; an effect the other way counts as inactive or inconclusive.
SMILES,TDP1 block,IL1B secr inh,HepG2 tox,TDP1 cell CPT,TDP1 cell noCPT,TGFb SMAD3 inh
CCOc1ccc(C(=O)NCC(=O)N2CCC3CCCCC3C2)cc1OCC (centres undefined),9%,0,-3%,-3%,-29%,9%
Cc1ccc(NC(=O)CSc2n[nH]c(-c3ccc(F)cc3)n2)cc1F,8%,·,-42%,?,?,11µM*
COCCCNc1nc2c(S(=O)(=O)c3ccccc3)nnn2c2ccc(Cl)cc12,-9%,·,-4%,-1%,-6%,-6%
CN(C)S(=O)(=O)c1ccc(N2CCCC2)c(C(=O)Nc2nc3ccc(F)cc3s2)c1,7%,-51*,10%,-21%,-30%,?
O=C(CSc1ncccc1C(=O)Oc1ccccc1Cl)Nc1ccccc1Cl,8%,·,-13%,?,?,-22%
CC1CNCCN1S(=O)(=O)c1cccc2cnccc12 (centres undefined),6%,-91*!,-32%,?,15µM*!,-21%
Cc1cc(C)cc(NC(=O)CCS(=O)(=O)c2cccc3nsnc23)c1,6%,·,-18%,-5%,9%,43%
CCOC(=O)c1[nH]c(C)c(CCC(=O)Nc2cc(C)ccc2OC)c1C,5%,·,1%,-28%,?,-4%
O=C(Nc1ccncc1)c1cc(-c2ccccn2)nc2ccccc12,?,53,-1%,12%,-18%,13%
Cc1cc(/C=C2/SC(=S)N(c3cccc(C(F)(F)F)c3)C2=O)c(C)n1-c1cccnc1,·,?,-25%,0.73µM*,0.73µM*,1%
CCCN(CC1CCCO1)C(=O)CCc1nnc(CCc2ccc(OC)cc2)o1 (centres undefined),0%,7,-5%,23µM*,?,1%
COc1cc(CNC2CCCC2)cc(OC)c1OC,0%,-4,-13%,5%,-3%,-2%
Cc1ccc(S(=O)(=O)NCCc2nnc3ccc(SCc4ccccc4F)nn23)cc1,5%,·,-22%,18µM*,21µM*,-12%
Cc1nnc(N/N=C/c2c[nH]c3ccccc23)[nH]c1=O,8%,0,-23%,?,1%,-5%
Cc1cccc(/C=N/NC(=O)c2cccc(NC(=O)c3ccccc3)c2)n1,·,32,-1%,-1%,-13%,1%
Cc1cccc(NC(=O)CSc2nnc(-c3cccs3)o2)c1,-3%,·,-28%,?,?,6%
CCCn1c(CN2CCN(C(=O)OCC)CC2)nc2cc(NC(C)=O)ccc21,·,-3,1%,?,16µM*,-16%
CCn1cc2nc(SCc3cccc(Cl)c3)n(Cc3ccc(C)cc3)c(=O)c2n1,2%,·,6%,21µM*,23µM*,-3%
Cc1sc2nc(SCC(=O)N3CCCC3)[nH]c(=O)c2c1C,9%,1,33%,26µM*,?,-2%
CC(C)NC(=O)C1(C)CCN1CCC(=O)c1ccccc1 (centres undefined),·,8,3%,13µM*,13µM*,-20%
O=C(N/N=C/C=C/c1ccccc1)c1cccc(Br)c1,8%,-26,-22%,?,21µM*,-11%
COc1ccc(C(=O)/C=C/c2ccc(F)cc2)c(OC(=O)c2ccc([N+](=O)[O-])cc2)c1,5%,-94*,-89%,?,21µM*,?
CCN1CCN(c2cc(C)c3cc(NC(=S)NCCCN4CCc5ccccc5C4)ccc3n2)CC1,3%,-23,-42%,?,15µM*,?
CC(=O)c1ccc(OC2(C)CCN(Cc3cc4ccccc4[nH]3)C2)cc1 (centres undefined),·,17,-23%,4.1µM*,8.2µM*,9%
Oc1ccc(C=Nc2ccc3ncccc3c2)c(O)c1,10%,·,·,·,·,·
SMILES,TDP1 block,IL1B secr inh,HepG2 tox,TDP1 cell CPT,TDP1 cell noCPT,TGFb SMAD3 inh
Cc1ccc(-c2ccc(=O)n(CC(=O)Nc3ccc(F)c(Cl)c3)n2)cc1C,-1%,·,-1%,-11%,-1%,-4%
CCOC(=O)[C@H](CCc1ccccc1)N[C@H]1CCCN2CCC[C@@H](C(=O)O)N2C1=O,·,·,·,-24%,-14%,·
COCCCNC(=S)N/N=C/c1ccc(O)cc1O,·,·,13%,?,?,1%
O=C(Nc1ccc(F)cc1F)Nc1csc2ccccc12,1%,-92*,-40%,?,23µM*,?
CCOC(=O)C(NC(=O)c1ccc(Cl)cc1Cl)(Nc1ccc(C)cc1)C(F)(F)F (centres undefined),6%,-21,-42%,23µM*,16µM*,-17%
CCOc1cc(Br)cc(/C=C2\SC(=Nc3ccccc3)NC2=O)c1O,·,-20,-82%,?,?,10µM*
C=C1C(=O)C=C[C@]2(C)C[C@@H]3OC(=O)[C@](C)(O)[C@H]3C[C@@H]12,4%,-110*,-70%,1.8µM*,1.3µM*,?
CCN(CC)c1ccc(NC(=O)c2cccc(F)c2)c(C)c1,6%,-6,-2%,4.6µM*,3.3µM*,0%
CCOc1cc(N2CCOCC2)c(OCC)cc1NC(=O)COc1ccccc1[N+](=O)[O-],2%,-80*,-14%,-10%,?,0%
O=C(NC(=S)NNC(=O)c1cccs1)c1ccccc1,5%,84,-37%,?,15µM*,-22%
O=C(Nc1ccc(-c2cnco2)cc1)c1ccccc1,6%,-71*,7%,1%,2%,1%

# Assay outcomes (PubChem BioAssay)
